# Assay results: PubChem BioAssay AID2284105 (EPA ToxCast)
# Results filed as inconclusive are left out. Calls of active or inactive are those of the source. The calls were made as follows: active = hit-call score of the fitted dose curve at least 0.9, where 1 is the maximum; inconclusive = response in the unintended direction; inactive = score below 0.9.
# Target: human Monoamine Oxidase A (MAO-A), MAOA (gene 4128) (UniProt P21397)
# Experiment: ERF_FR_ENZ_hMAOA: Eurofins (ERF) Enzymatic LeadHunter Assay for human Monoamine Oxidase A (MAO-A)
# Protocol: ERF_FR_ENZ_hMAOA is a biochemical, single-readout assay that uses extracted gene-proteins in a cell-free assay. Measurements were taken 0.33 hour after chemical dosing in a 96-well plate. See Monoamine Oxidase A (MAO-A) Human Enzymatic Assay, Cerep.ERF_FR_ENZ_hMAOA is an assay component calculated from the ERF_FR_ENZ_hMAOA assay. It is designed to measure enzyme activity using a type of enzyme reporter as detected by fluorescence intensity with spectrophotometry technology.Data from the assay component ERF_FR_ENZ_hMAOA was analyzed at the assay endpoint, ERF_FR_ENZ_hMAOA, in the positive analysis fitting direction relative to DMSO as the negative control and baseline of activity. Using a type of enzyme reporter, loss-of-signal activity can be used to understand changes in enzymatic activity as they relate to gene MAOA. To generalize the intended target to other relatable targets, this assay endpoint is annotated to the […] intended target family, where the subfamily is monoamine oxidase.
# Human cells are incubated for 45 minutes at room temprature with Kynuramine, diHCl at 350 uM as sunstrate. Test Sample Requirements: Minimum for 1) Screen: 60 ul of 10 mM stock -OR- 1 mg (pre-weighed) for 10 uM final testing. 2) Dose Response: 90 ul of 10 mM stock -OR- 1 mg (pre-weighed) for a top concentration at 10 uM.
# Sequence of human Monoamine Oxidase A (MAO-A), MAOA (gene 4128) (P21397 whole entry, looked up): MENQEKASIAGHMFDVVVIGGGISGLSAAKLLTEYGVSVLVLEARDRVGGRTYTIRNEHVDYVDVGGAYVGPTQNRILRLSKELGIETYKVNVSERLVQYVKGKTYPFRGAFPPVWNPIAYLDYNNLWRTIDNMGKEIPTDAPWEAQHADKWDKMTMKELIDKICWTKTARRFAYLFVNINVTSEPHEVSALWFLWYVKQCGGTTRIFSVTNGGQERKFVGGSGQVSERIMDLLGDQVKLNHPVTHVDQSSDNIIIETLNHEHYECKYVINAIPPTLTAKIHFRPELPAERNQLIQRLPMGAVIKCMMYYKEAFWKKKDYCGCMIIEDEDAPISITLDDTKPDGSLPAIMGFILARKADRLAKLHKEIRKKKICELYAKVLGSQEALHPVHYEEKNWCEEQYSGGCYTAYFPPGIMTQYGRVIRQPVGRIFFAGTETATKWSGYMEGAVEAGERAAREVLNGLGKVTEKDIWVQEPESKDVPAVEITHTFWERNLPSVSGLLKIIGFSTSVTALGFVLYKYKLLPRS
row,Structure (SMILES),outcome
1,COc1cc(/C=C/C(=O)CC(=O)/C=C/c2ccc(O)c(OC)c2)ccc1O,inactive
2,COc1cc(CCC(=O)CC(=O)CCc2ccc(O)c(OC)c2)ccc1O,inactive
